GDH-TPI inh: counter-screen for M. tuberculosis FBA inhibitors: GDH-TPI coupled enzymes | inhibition, % at 4.8 µM | 360,000 tested, 1.2% active | GDH-TPI coupled enzyme counterscreen, NADH absorbance
CCHF vOTU inh: CCHFV vOTU protease inhibition; Pep-AMC fluorescence; inhibition, % at 11.5 µM; 370,000 tested, 0.55% active; AID 651958
BH1578 lux ind: inducers of Vibrio cholerae quorum light production without autoinducers | V. cholerae BH1578 lux reporter, luminescence, 6 h | activation, % at 18.7 µM | 350,000 tested, 0.16% active | AID 588436; in the data active = activation mostly above about 9.7%, no sharp cut-off
Mtb FBA inh: Mtb fructose-bisphosphate aldolase inhibition; P9WQA3; purified M. tuberculosis FBA, fluorescence read-out; inhibition, % at 1 µM; 360,000 tested, 2.3% active; in the data active = inhibition above about 27%
Target sequence (P9WQA3 whole entry, looked up): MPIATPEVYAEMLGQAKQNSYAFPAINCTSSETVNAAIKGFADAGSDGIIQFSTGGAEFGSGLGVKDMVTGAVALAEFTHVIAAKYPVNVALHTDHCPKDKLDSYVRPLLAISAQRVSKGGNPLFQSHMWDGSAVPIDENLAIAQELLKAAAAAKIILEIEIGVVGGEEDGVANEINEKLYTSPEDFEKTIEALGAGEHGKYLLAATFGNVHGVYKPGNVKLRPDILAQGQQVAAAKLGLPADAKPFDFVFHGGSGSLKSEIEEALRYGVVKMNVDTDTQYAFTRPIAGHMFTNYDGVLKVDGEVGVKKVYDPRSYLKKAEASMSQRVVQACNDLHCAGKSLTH
Each line names hits and unclear results; the compound was inactive in the other large screens. Rows were chosen to be rich in hits. Some 3.9% of all compounds tested hit in one or more screens of this group. Cut-off read from the data, not from the text of the source, unless noted: active = inhibition above about 30%; inactive = the rest.

COc1ccccc1NC(=O)/C(=C/c1cccs1)NC(=O)c1ccco1	none
N#C/C(=C\c1ccc(OCc2ccc(C(=O)O)cc2)cc1)C(=O)NCc1ccccc1	GDH-TPI inh 36
Cc1cc(=O)oc2c3c(cc(OCC(=O)N[C@@H](C)C(=O)O)c12)OC(C)(C)CC3	Mtb FBA inh active
N#Cc1cc2c(=O)n3ccccc3nc2n(CCCN2CCOCC2)c1=O	Mtb FBA inh active
CCn1c(Cc2cccs2)nnc1SCC(=O)Nc1cccc2ccccc12	none (no result: GDH-TPI inh, BH1578 lux ind, Mtb FBA inh)
Cc1noc(C)c1C(=O)Nc1nnc(-c2ccccc2)s1	GDH-TPI inh 34.7
CCOC(=O)c1nn(-c2ccccc2)c(=O)c(C#N)c1C	none
CCC1S/C(=N/N=C/c2ccco2)N(Cc2ccc(F)cc2)C1=O (centres undefined)	GDH-TPI inh 34
COc1ccccc1CNC(=O)c1n[nH]c2ccccc12	none
CCc1ccc(NC(=O)CN(c2ccccc2)S(=O)(=O)N(C)C)cc1	none
CCO[C@@H]1OC(C(=O)N2CCN(Cc3ccccc3)CC2)=C[C@H](C)[C@H]1CCCO	none
CCCCC(NC(=O)COc1cc2c(c3oc(=O)cc(C)c13)CCC(C)(C)O2)C(=O)O (centres undefined)	Mtb FBA inh active
Cc1nnc(NC(=O)c2oc3c(ccc4ccccc43)c2C)s1	GDH-TPI inh 32.2
NC(=O)c1ccc(/C=N/O)[n+](Cc2ccccc2)c1	GDH-TPI inh 35
CN1CCN(Cc2nc3ccccc3n2C)CC1CCO (centres undefined)	none
N=c1c(C(=O)NCc2ccco2)cc2c(=O)n3ccccc3nc2n1CCc1ccccc1	Mtb FBA inh 126.0
C/C(=N\Nc1ccc(C(=O)O)cc1)c1ccc(S(=O)(=O)NCc2ccco2)cc1	GDH-TPI inh 54.2
O=C(N/N=C/c1ccc2c(c1)OCO2)C(=O)Nc1ccccc1	none
O=C(NCC(=O)N(c1cccc(F)c1)C(C(=O)NC1CCCC1)c1ccncc1)c1ccco1 (centres undefined)	none
CNc1ccc(/C=C\CCCO)cn1	Mtb FBA inh 114.9
COc1cc([C@@H]2Oc3cc(C4Oc5cc(O)cc(O)c5C(=O)[C@H]4O)ccc3O[C@H]2CO)ccc1O (some centres undefined)	none (no result: CCHF vOTU inh)
Cc1ccc(C)c(C(=O)CN2C(=O)NC3(CCc4ccccc43)C2=O)c1 (centres undefined)	none
O=C(Oc1cc2oc(=O)c3c(c2cc1Cl)CCCC3)c1ccco1	Mtb FBA inh active
COC(=O)c1ccccc1NC(=O)c1cnc2sccn2c1=O	none
CC1=C(C#N)C(=O)NC(=O)/C1=C/c1ccc(-c2ccc(S(N)(=O)=O)cc2)o1	none
Cc1ccccc1S(=O)(=O)/N=C(/Nc1nc2ccccc2s1)c1ccccc1	GDH-TPI inh 44
Cc1nn2c(-c3ccccn3)ccnc2c1Cl	none
O=c1c(O)c(-c2cc(O)c(O)c(O)c2)oc2cc(O)cc(O)c12	GDH-TPI inh 32.4
CCOc1cc(N2CCOCC2)c(OCC)cc1NC(=O)COC(=O)c1ccc([N+](=O)[O-])o1	none
Cc1nc(NC(=O)/C=C/c2ccccc2)sc1C(=O)N(C)C	none
Nc1nc2nc(-c3ccc(Cl)cc3)cc(C(F)(F)F)n2n1	Mtb FBA inh active (no result: CCHF vOTU inh)
Cc1c(Cc2ccccc2)c(=O)oc2cc(O)cc(O)c12	Mtb FBA inh 114
O=C(/C=C/c1ccco1)Nc1ccccn1	GDH-TPI inh 73

High-throughput results: PubChem BioAssay, several laboratories
